Screening results: PubChem, several laboratories
GIRK2 act – activators of NPY4-receptor-primed GIRK2 channels, summary, cell-based, HEK293, thallium flux | G protein-activated inward rectifier potassium channel 2 (Homo sapiens), P48051 | HEK293 GIRK2/NPY4 cells, thallium flux fluorescence | activation (% efficacy), % for hits at 75 µM | 34,000 tested, under 10 active | AID 1259324, 2017;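 active = primary screen hit, no activity in plain HEK293 cells, and in GIRK2-only cells above 5% efficacy rising with concentration; inactive = the rest, including fluorescent compounds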;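 note: efficacy is normalized control-subtracted fluorescence 15 s after thallium addition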
GluA2 TARP mod – modulators of GluA2-stargazin AMPA receptor complexes, primary screen, cell-based, membrane potential dye; Voltage-dependent calcium channel gamma-2 subunit (Mus musculus) + Glutamate receptor 2 …; HEK293 GluA2+stargazin, membrane potential dye (FDSS), glutamate EC50; hits were called plate by plate, in both directions; calls only at 30 µM; actives 3.5% (n = 40,000); AID 1259245, 2017;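 active = any of four per-well response measures lying three or more SD from its plate-wide compound average, in either direction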
Of the large screens only hits and unclear results are named; the others gave an inactive call. Shown is part of a subset that was picked to be rich in hits.

O=C(NCC1CCN(C(=O)Oc2ccccc2)CC1)NC(c1ccccc1)c1ccccc1	none
O=C(Nc1ccc(Br)cc1C(=O)c1ccccc1Cl)c1ccno1	none
CS(=O)(=O)c1ccc(CC(=O)Nc2ccc(Cl)cc2C(=O)c2ccccc2Cl)cc1	GluA2 TARP mod active (no result: GIRK2 act)
COc1ccc(C)c2sc(N(CCN3CCOCC3)C(=O)COc3ccc(Cl)cc3)nc12	none (no result: GIRK2 act)
Cc1ccc(NC(=O)NCC2CCN(C(=O)Oc3ccccc3)CC2)cc1C	GluA2 TARP mod active
CCS(=O)(=O)c1ccc(CC(=O)Nc2ccc(Cl)cc2C(=O)c2ccccc2)cc1	none (no result: GIRK2 act)
